High-throughput results as filed in PubChem BioAssay.
Only a selection was taken, and hits are over-represented in it overall.
Pf Dd2 inh: qHTS Primary assay for Inhibitors of Plasmodium falciparum Dd2 growth in vitro. P. falciparum Dd2 growth, SYBR Green, 72 h. 120,000 tested, 4.3% active. Potency, µM (series often up to 28.9 µM), for the others: at the highest dose activity, negative = inhibition, usual class: inhibitors. AID 1347417, 2020; active means well fitted inhibition curve with a large enough effect;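 further: plate controls were DMSO vehicle for no effect and reference drug for full effect; nearly all actives have a fitted effect of over 65% in size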
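Infected erythrocytes (Dd2, 0.3% parasitemia, 2.5% hematocrit final) are added to compound in RPMI-1640/Albumax II medium, grown 72 h at 37C in low oxygen, then lysed with saponin/Triton-X containing SYBR Green and read by fluorescence.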
* hit, by the source's call; i = inactive; [ ] = remark or other dose. Potency means the concentration at half of the fitted maximal effect.

SMILES	Pf Dd2 inh
CCCS(=O)(=O)NCc1cccnc1Oc1cccc(C(F)(F)F)c1	-22.5%
O=[S+]([O-])(Nc1cccnc1)c1ccc2c(c1)OCCN(Cc1ccsc1)C2	-22.4%[44.1 µM]
Cc1ccc(-c2ccccc2C=O)cc1Cl	14.1%[44.1 µM]
COc1ccc(-c2nc(-c3nnn4c3COC(c3ccc(Cl)cc3)C4)no2)cc1 (stereo not drawn)	8.6%
N#Cc1cccc(S(=O)(=O)N2CCc3n[nH]c(=O)n3CC2)c1	i
Cc1ccc(CN2CCc3ncc(C(=O)NCc4ccccc4)n3CC2)o1	10.4%[44.1 µM]
CCOc1cccc(CN2CCC3(CC2)CC(O)CCO3)c1 (stereo not drawn)	-24.8%
Cc1ccccc1Cn1cc(-c2ccncc2)cc1C(=O)N(C)Cc1ccco1	3.55µM*
Nc1c(C(=O)Nc2ccc(OC(F)(F)F)cc2)sc2nc(-c3ccncc3)ccc12	i
CC(C)Cc1cc(C(=O)N2CCc3nc(-c4ccccc4)[nH]c3C2)nc(=O)[nH]1	-21.5%
Cc1nc(C)c(C(=O)N(C)C2CCc3nn(CC4CC4)c(=O)n3CC2)s1 (stereo not drawn)	41.5%
Cc1cccnc1C(=O)N[C@@H]1CN(C2CCOCC2)C[C@H]1CN(C)C	-8.8%
O=C(Nc1ccc(-c2nnc3n2CCCC3)cc1)c1ccncc1	i
CCN1C(=O)C2CC3(CCN(C(=O)CCc4ccccc4)CC3)CN2C1=O (stereo not drawn)	-21.4%
COCCN1C(=O)c2ccccc2C(C(=O)Nc2nc3ccccc3s2)C12CCCC2 (stereo not drawn)	6.31µM*
COc1ccc(-c2ccc3c(c2)C(=O)N2CCN(C(=O)C4CCCCC4)C[C@@H]2C(=O)N3)cc1	i
COc1cccc(-c2nc3cc4c(cc3cc2CN2CCOCC2)OCO4)c1OC	-29.6%
COc1cc(OC(F)(F)F)ccc1C(=O)NCc1nnc2n1C(C(=O)O)CC2 (stereo not drawn)	47.2%
Cc1ccc(NC(=O)C2(C)CCCCC(=O)N2)cc1 (stereo not drawn)	-14.9%
CN(C)C(=O)c1cc2c(s1)CCC(C(=O)N1CCN(c3cccc(Cl)c3)CC1)C2 (stereo not drawn)	5.01µM*
O=C(c1ccc(Cl)cc1)N1CC(c2nnc(-c3ccncc3)o2)C2(CCOCC2)C1 (stereo not drawn)	i
CCc1c(C)c2ccc3c(c2oc1=O)CN(Cc1ccccc1)CO3	1µM*
CC(C)NC(=O)C[C@@H]1c2nc(NC(=O)c3c(F)cccc3F)sc2C[C@@H]2[C@](C)(CO)[C@H](O)CC[C@]21C	-8.2%
Nc1nc(NCCNC(=O)c2ccccc2Cl)cc(C2CC(O)C2)n1 (stereo not drawn)	-6.6%
COc1ccccc1Cn1c(CNS(=O)(=O)c2c(C)cc(C)cc2C)nc2cccnc21	12.6µM*
SMILES	Pf Dd2 inh
O=C(c1ccc2ccccc2c1)N1C[C@@H]2C[C@H](C1)c1ccc(NS(=O)(=O)c3cccc(F)c3)c(=O)n1C2	-13.1%
O=C(Cc1cccc(F)c1)NCCC1CCN(C(=O)Nc2ccccc2)CC1	-1.9%
O=C(Cc1ccccc1)NCC1CN(C(=O)C2CCOCC2)CC12CN(c1ccccc1)C2 (stereo not drawn)	-21.1%
CCCC(=O)NCC(c1ccc2c(c1)OCO2)N1CCN(c2ccc(F)cc2)CC1 (stereo not drawn)	-17.7%
CCOc1cccc(CN2CCC(C(Cc3ccccc3F)N(C)C(=O)c3cccs3)CC2)c1O (stereo not drawn)	-27.3%
CCC(=O)N1CCc2cc(Br)cc(S(=O)(=O)CCC(=O)NCCc3ccccc3Cl)c21	11.2µM*
CC(C)(C)CC(=O)NCC(c1ccc2c(c1)OCO2)N1CCN(c2ccccc2)CC1 (stereo not drawn)	7.08µM*
CN(C(=O)c1ccccc1)C1CCCc2ccccc21 (stereo not drawn)	i
COCC[C@]1(O)CCN(C(=O)CN2C(=O)CNC2=O)C[C@H]1C	4.1%
Cc1ccc(C(=O)N2CCC(Cn3c(C)cnc3C3CCC3)CC2)cn1	-7.7%
O=C(NCc1ccncc1)C1CN(Cc2cccnc2)CC12CCOCC2 (stereo not drawn)	7.6%
c1ccc(-c2nc3ncccc3[nH]2)nc1	19.1%[44.1 µM]
O=C(c1nnc(CN2CCN(CCO)CC2)n1-c1ccccc1)N1CCC[C@@H]1C(c1ccccc1)c1ccccc1	i
OC1(CN2CCN(C(c3ccccc3)c3ccccc3)CC2)CNCCOC1 (stereo not drawn)	6.31µM*
Fc1ccc(NCc2ccccc2-c2nnc(-c3ccccc3Cl)o2)cc1	12.6µM*
COC(=O)c1ccc(NC(=O)CSc2ccc(-c3sc(-c4ccccc4)nc3C)nn2)cc1	12.6µM*
COCCC1(NS(C)(=O)=O)CCN(C(=O)c2ccc(OC)nc2)CC1	27.7%
COCC(=O)N1CCC(C(=O)NCc2cc(-c3cccc(F)c3)no2)CC1	-28.7%
Cc1cccc(Nc2nnc(-c3ccc(C)c(S(=O)(=O)N4CCCCC4)c3)c3ccccc23)c1	35.8%
CC(=O)c1cccc(NC(=O)Cn2c(=O)n(-c3ccc(F)cc3)c(=O)c3c2cc(C)n3C)c1	-23.9%
COCCN1C(=O)CC[C@@]2(C(=O)N3CCOCC3)CCCC[C@H]12	21.0%
Cn1ccc(C(=O)N2CCC(N3CCCC(C(=O)N4CCCC4)C3)CC2)n1 (stereo not drawn)	11.2%
O=C(c1ccc(Cl)nc1)N1CCC(N2CC3CCCN3C2=O)CC1 (stereo not drawn)	19.5%
Cc1ccccc1-c1nc2cc(NC(=O)Cc3ccc(Cl)cc3)ccc2o1	3.0%
CCOCCn1nc(C)cc1C(=O)N1C[C@@H](CN2CCCCC2)[C@@H](CO)C1	17.4%
SMILES	Pf Dd2 inh
CN1CC(=O)N(c2ccc(Cl)cc2)Cc2c1ncnc2N1CCC(c2ccccc2)CC1	-10.3%
CCCNC(=O)CC(c1ccc(OC)c(OC)c1)c1c[nH]c2c(CC)cccc12 (stereo not drawn)	-11.4%
CC(C)(C)OC(=O)N1CCC(c2c(C(=O)Nc3cccc(C(F)(F)F)c3)cnn2-c2ccc(F)cc2F)CC1	11.2µM*
COc1cccc(-c2cn3c(n2)N(C(=O)C2CCCC2)CCC3)c1	8.91µM*
O=C(COc1ccccc1)NC1CCc2n[nH]c(=O)n2CC1 (stereo not drawn)	i
Cc1cc(C(=O)N2Cc3nnc(C)n3C(C)C2)c(-c2ccccc2)o1 (stereo not drawn)	-1.7%
CCc1nc2ccc(C(=O)N3CCN(c4ccc(Cl)cc4)CC3)cc2nc1CC	21.4%
c1nc(-c2cc(NC3CCNCC3)nc3[nH]ccc23)c2sccc2n1	i
Cc1nc2n(c1C(=O)Nc1cc(-c3ccc(F)cc3)[nH]n1)CCC(Nc1ccc(F)cc1)C2 (stereo not drawn)	8.91µM*
N#Cc1ccc(C(=O)N2CCCCCNC(=O)[C@@H]3CCCC[C@@H]32)cc1	14.3%
CC(C)c1nc2ccccc2n1CC(=O)N1CC[C@](C)(O)[C@@H](O)C1	-7.5%
CCOC(=O)C1=C(CN2CCN(c3ccc(OC)cc3)CC2)NC(=O)NC1c1ccc(Cl)cc1 (stereo not drawn)	-16.5%
